The list is not random: actives were taken first. Their share in the collection is about 3.5%.
GDH-TPI counter-1: inhibits GDH-TPI coupling enzymes, artifact for Mtb FBA screen; GDH-TPI coupled enzyme counterscreen, NADH absorbance; inhibition, % at 4.8 µM; actives 1.2% (n = 360,000); AID 588335; in the data active = inhibition above about 30%;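 also: 0% = DMSO wells and 100% = wells lacking the enzyme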
Rv3671c protease: Rv3671c (M. tuberculosis) protease inhibition; P9WHR9; inhibition, % at 5.96 µM; actives 0.048% (n = 320,000); AID 2606; in the data active = inhibition above about 38%;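 also: extracellular domain of Rv3671c used as enzyme; 0% = enzyme with DMSO and 100% = no enzyme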
Target sequence (P9WHR9 whole entry, looked up, the tested form may be a part): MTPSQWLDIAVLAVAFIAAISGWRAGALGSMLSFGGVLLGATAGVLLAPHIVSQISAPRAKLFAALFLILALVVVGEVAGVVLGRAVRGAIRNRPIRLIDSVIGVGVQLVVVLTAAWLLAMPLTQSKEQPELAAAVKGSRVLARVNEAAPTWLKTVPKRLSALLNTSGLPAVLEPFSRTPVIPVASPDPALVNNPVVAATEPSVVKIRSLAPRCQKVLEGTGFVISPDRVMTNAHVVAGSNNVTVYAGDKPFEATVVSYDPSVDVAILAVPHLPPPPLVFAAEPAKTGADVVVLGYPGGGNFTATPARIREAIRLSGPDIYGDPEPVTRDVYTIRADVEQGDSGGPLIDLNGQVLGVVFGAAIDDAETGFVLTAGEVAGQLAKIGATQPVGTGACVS
Mtb hypoxia inh: reduces hypoxia-regulated biosensor signal in M. tuberculosis | M. tuberculosis hypoxia-regulated fluorescent reporter, fluorescence | fluorescence inhibition, % (concentration not given with the values) | actives 0.1% (n = 300,000) | AID 1159583; in the data active = fluorescence inhibition mostly above about 23%, no sharp cut-off; inactive = mostly below about 17%
FBA Mtb inh: inhibits M. tuberculosis FBA enzyme; actives 2.3% (n = 360,000); purified M. tuberculosis FBA, fluorescence read-out; AID 588726; inhibition, % at 1 µM;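 also: 0% = vehicle and 100% = reference inhibitor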
FadD28 FP inh: M. tuberculosis FadD28 bisubstrate binding inhibition | FadD28 bisubstrate probe binding, fluorescence polarization | inhibition, % at 12.5 µM | actives 0.22% (n = 360,000); in the data active = inhibition above about 8.5%, passing the limit was not always enough
UGM FP inh: blocks M. tuberculosis UGM enzyme. P9WIQ1. purified UGM, fluorescence polarization probe displacement. inhibition, % at 10 µM. actives 0.06% (n = 320,000); in the data active = inhibition above about 10%, passing the limit was not always enough
Mtb FBA confirm: Mtb FBA inhibition, confirmed; shares compounds with FBA Mtb inh; purified M. tuberculosis FBA, fluorescence read-out; inhibition, % at 1 µM; actives 78% (n = 5,600); AID 651616;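 also: 0% = vehicle wells and 100% = reference inhibitor wells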
GDH-TPI counter-2: inhibits GDH-TPI coupling enzymes, flagging Mtb FBA hits | GDH-TPI coupled enzyme counterscreen, fluorescence | AID 652141 | shares compounds with FBA Mtb inh | actives 81% (n = 5,600) | inhibition, % at 1 µM; in the data active = inhibition above about 10%
Starred values were filed as active, the others as inactive; . = no result given; + = active, no number. Rule as the data show it, unless noted: active = inhibition above about 27%; inactive = the rest.

SMILES	GDH-TPI counter-1	Rv3671c protease	Mtb hypoxia inh	FBA Mtb inh	FadD28 FP inh	UGM FP inh	Mtb FBA confirm	GDH-TPI counter-2
N#Cc1nc(-c2ccc(F)cc2)oc1NCc1ccccc1	1	3	11	81*	1	0	165*	120*
CC=C(C)C(=O)OC1c2c(ccc3ccc(=O)oc23)OC1C(C)(C)OC(C)=O (centres undefined)	.	.	4	.	.	.	.	.
Cc1cc(C)n2cc(CSc3nnnn3C)nc2n1	6	-7	1	28*	0	1	+	187*
CCOC(=O)c1sc(NC(=O)c2ccc(C)o2)nc1C	23	-14	0	-2	-3	-3	.	.
O=C(O)CCc1nn2cc(-c3ccccc3)nc2[nH]c1=O	18	-5	-9	45*	0	-1	113*	92*
Nn1c(=O)[nH]c2c([nH]c3ccccc32)c1=O	-12	1	7	27*	-5	-1	107*	86*
CCOc1ccc(-n2cnnn2)cc1S(=O)(=O)NCc1ccccc1	-2	2	11	-1	-2	-1	.	.
COc1ccc(-c2nnc(-c3cc(OC)c(OC)c(OC)c3)o2)cc1OC	20	-9	6	89*	0	-1	40*	28*
Cc1cccn2c(=O)c3cc(C(=O)NC4CCCCC4)n(C)c3nc12	8	-9	3	5	-1	-3	.	.
O=[N+]([O-])c1ccccc1S(=O)(=O)N1CCCCC1	3	-9	7	-1	-1	2	.	.
COC(=O)c1cc(OC)nc2c1c(=O)n(C)c(=O)n2C	7	8	7	110*	-1	1	.	+
CC(Oc1ccc2c3c(c(=O)oc2c1)CCCC3)C(=O)NCCN1CCOCC1 (centres undefined)	12	3	11	51*	-2	0	76*	61*
O=C(COc1cccnc1[N+](=O)[O-])N1CCN(S(=O)(=O)c2ccccc2)CC1	-10	-4	.	-1	-3	-1	.	.
Cn1c2ccccc2c2c(C(=O)N3CCC4(CC3)OCCO4)cn(C3CCCCC3)c(=O)c21	0	2	.	15	-3	0	.	.
COc1cc(/C(C)=N/Nc2ccc(C(=O)O)cc2)cc(OC)c1OC	29	-8	.	-1	-1	0	.	.
C#CCOCCOCCOCCNc1nc(N2CCN(C(=O)C(CCC(=O)O)n3cc(C(N)CO)nn3)CC2)nc(N2CCN(C(=O)C(CCC(=O)O)n3cc(C(N)CC(C)C)nn3)CC2)n1 (centres undefined)	.	.	1	.	.	.	.	.
O=C(O)c1ccc(N/N=C/c2ccc3nccnc3c2)cc1	25	-4	.	-12	2	0	.	.
COc1ccc2[nH]c3c(N4CCc5ccccc5C4)ncnc3c2c1	5	-11	-4	40*	-1	1	1	1
CC(=O)ON=C1C(=O)N(Cc2ccc(C)cc2)c2ccccc21	.	.	5	.	.	.	.	.
COc1ccc(CCNC(=O)COc2ccc(S(=O)(=O)N3CCOCC3)cc2C)cc1	0	-2	7	105*	-1	-2	126*	104*
O=C(NN1C(=O)C2C3C=CC(C3)C2C1=O)c1ccccc1 (centres undefined)	4	-2	6	77*	-4	-4	1	-3
CC(=O)Nc1sc(NN=Cc2ccccc2)nc1-c1ccc(C)cc1	.	.	13	.	.	.	.	.
COc1ccc(-c2cc(C(F)F)n3ncc(C(=O)NCCCN4CCCC4=O)c3n2)cc1	6	0	5	31*	0	.	+	169*
CCCn1nc(NC(=O)C2CCCO2)c2cc3cccc(C)c3nc21 (centres undefined)	15	2	-7	37*	-3	0	179*	149*
NC(=NO)c1cccn1Cc1ccccc1[N+](=O)[O-]	.	.	12	.	.	.	.	.
SMILES	GDH-TPI counter-1	Rv3671c protease	Mtb hypoxia inh	FBA Mtb inh	FadD28 FP inh	UGM FP inh	Mtb FBA confirm	GDH-TPI counter-2
Nc1ccccc1C(=O)NCC1(c2ccccc2)CCCC1	-17	-11	9	33*	-4	-3	160*	128*
N#Cc1nc(-c2ccco2)oc1NCCCN1CCOCC1	19	-3	4	56*	0	0	+	+
CNC(=O)COC(=O)COc1ccc2c(C)cc(=O)oc2c1	3	0	12	23	-5	-1	.	.
Cn1nc(-c2ccc(Cl)cc2)c2cc(C(=O)NCCCN3CCOCC3)sc21	16	-9	.	29*	-14	1	67*	56*
N#Cc1nc(-c2ccco2)oc1NCc1ccco1	13	-5	7	40*	-2	4	172*	176*
COc1ccc(-c2cn3ccc4ccccc4c3n2)cc1	13	-6	12	44*	-1	2	2	-4
CNC(=S)N(CCCO)Cc1cc2cc3c(cc2[nH]c1=O)OCO3	19	-9	-3	30*	-3	0	85*	65*
Cc1cccc(-c2cnc3cccnn23)c1	1	.	.	45*	-4	.	-8	-7
Cc1c(C)c2ccc(OCC(=O)N3CC[C@@]4(O)CCCC[C@H]4C3)c(C)c2oc1=O	4	3	.	36*	-1	3	104*	92*
CCc1ccccc1NC(=O)N1CCc2ccccc2C1	-5	.	14	-1	-3	-4	.	.
Cc1ccc2nc(-c3ccc(O)cc3)oc2c1	4	-6	.	66*	-1	0	68*	46*
N#C/C(=C\C1=C(N2CCOCC2)C(=C\c2ccc(Cl)cc2)/CC1)C(=O)Nc1ccccc1F	14	-50	6	-2	0	0	.	.
O=C(OC1CCOC1=O)c1cc(-c2cccs2)nc2ccccc12 (centres undefined)	6	-7	-3	44*	-2	2	9	2
COC(=O)c1[nH]c2cc(OC)c(OC)cc2c1NC(=O)CN1C[C@H]2C[C@@H](C1)c1cccc(=O)n1C2	11	-5	11	37*	-2	0	69*	54*
CCOC1OC(C(=O)NCc2ccccc2)=CC(C)C1CCCO (centres undefined)	.	.	7	.	.	.	.	.
CN(C)c1ccc(C=NNC(=O)CCCCCNC(=O)c2ccccc2)cc1	.	.	12	.	.	.	.	.
CCOc1cccc(/C=C2/NC(=O)N(CC(=O)Nc3cccc(C)c3)C2=O)c1O	25	-22	-7	-2	-1	-3	.	.
CSCC[C@H](NC(=O)CCn1nnc2ccccc2c1=O)C(=O)O	-2	0	2	-8	-3	2	.	.
CN1CCc2c(sc(/N=C/c3ccco3)c2C(N)=O)C1	21	0	.	40*	-1	2	42*	24*
COc1ccc(S(=O)(=O)Nc2ccc3c(c2)C(=O)N(C(C)CO)CC(C)C(CN(C)C(=O)Nc2c(C)noc2C)O3)cc1 (centres undefined)	.	.	7	.	.	.	.	.

Compound activity from PubChem.
